Experimental findings from PubChem BioAssay (NCI) are described below.

Among the test systems are RPMI-8226 leukemia; OVCAR-8 ovarian; OVCAR-5 ovarian; OVCAR-4 ovarian; SK-OV-3 ovarian; IGROV1 ovarian; OVCAR-3 ovarian; HS 578T breast; NCI/ADR-RES ovarian; T-47D breast; BT-549 breast; MDA-MB-435 melanoma; SW-620 colon; MCF7 breast; HCT-116 colon; HCC-2998 colon; KM12 colon.
Assay in all cases: NCI-60 one-dose screen, 48 h (100 = growth as untreated, 0 = no growth, -100 = all killed)
Details in all cases: 10 µM unless noted

This is part of a sample that, as a whole, favours compounds with a hit. Of some 83,000 tested, about 20% had one in any assay.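 96-well plates, one dose, 48 hours. Percent growth reported; active if below 10.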 Unmarked numbers belong to inactive results. Activity calls are given as the source filed them.

Take `Cc1cccc(OCC(O)CN2CCN(c3ccc(Cl)cc3)CC2)c1` (stereo unspecified): the growth in the assay on RPMI-8226 leukemia was 103%; with OVCAR-8 ovarian, 94.9%; with OVCAR-5 ovarian, 103%; with OVCAR-4 ovarian, 106%; in the assay on SK-OV-3 ovarian it was 115%; with IGROV1 ovarian it was 124%. Moreover, the growth in the assay with OVCAR-3 ovarian is 104%; with HS 578T breast, 107%; in the assay with NCI/ADR-RES ovarian it was 102%; in the assay on T-47D breast, 107%; in the assay with BT-549 breast it was 99.6%; in the assay on MDA-MB-435 melanoma it was 111%. Besides, the growth is 104% in the assay on SW-620 colon; 87.5% in the assay on MCF7 breast; 86.7% in the assay with HCT-116 colon; 110% with HCC-2998 colon; 106% in the assay on KM12 colon.
With `COc1c(C2CC(=O)Nc3c2c(C)nn3-c2nc3ccccc3[nH]2)cc2c(c1OC)OCO2` (stereo unspecified), the growth is 53.6% with RPMI-8226 leukemia; 52% with OVCAR-8 ovarian; 105% in the assay with OVCAR-5 ovarian; 83.2% with OVCAR-4 ovarian; 42% in the assay with SK-OV-3 ovarian; 48.8% with IGROV1 ovarian. For the same molecule, the growth is 36.1% in the assay with OVCAR-3 ovarian; 28.3% in the assay with HS 578T breast; 39.8% with NCI/ADR-RES ovarian; 43.8% in the assay on T-47D breast; 47.8% in the assay on BT-549 breast; -32.7% (active) in the assay with MDA-MB-435 melanoma. The growth with SW-620 colon is 36.4%; in the assay on MCF7 breast it was 24.1%; with HCT-116 colon, 28.5%; in the assay on HCC-2998 colon, 94.1%; with KM12 colon it was 45.9%.
Take `COc1ccc(C(=S)N2CCN(c3cccc(C)c3)CC2)cc1OC`: the growth is 80% with RPMI-8226 leukemia; 76.6% in the assay on OVCAR-8 ovarian; 93.4% with OVCAR-5 ovarian; 103% in the assay on OVCAR-4 ovarian; 88.5% with SK-OV-3 ovarian; 42.4% in the assay with IGROV1 ovarian. The growth with OVCAR-3 ovarian was 41.1%; in the assay on HS 578T breast it was 103%; in the assay on NCI/ADR-RES ovarian it was 5.68% (active); with T-47D breast, 76%; in the assay with BT-549 breast, 59.1%; in the assay with MDA-MB-435 melanoma, 2.58% (active). Besides, the growth is 36.5% with SW-620 colon; 43.4% in the assay with MCF7 breast; 37% in the assay on HCT-116 colon; 62.5% in the assay on HCC-2998 colon; 43.2% with KM12 colon.
As for `COc1cccc(OC)c1C(=O)N[C@@H]1C(=O)N2[C@@H]1SC(C)(C)[C@@H]2C(=O)O`, the growth in the assay with RPMI-8226 leukemia was 102%; in the assay on OVCAR-8 ovarian it was 107%; in the assay with OVCAR-5 ovarian it was 110%; in the assay on OVCAR-4 ovarian, 104%; in the assay on SK-OV-3 ovarian, 99.5%; in the assay with IGROV1 ovarian it was 99.6%. The growth is 119% with OVCAR-3 ovarian; 114% in the assay with HS 578T breast; 101% in the assay with NCI/ADR-RES ovarian; 98.3% with T-47D breast; 95.4% with BT-549 breast; 105% with MDA-MB-435 melanoma. Also, the growth in the assay with SW-620 colon was 107%; with MCF7 breast, 98%; in the assay with HCT-116 colon, 97.9%; with HCC-2998 colon it was 105%; in the assay with KM12 colon it was 107%.
`Cc1nc(/N=C(\N)NC(=O)Nc2ccccc2Cl)sc1C`: the growth in the assay with RPMI-8226 leukemia is 8.06% (active); in the assay on OVCAR-8 ovarian it was 33.9%; in the assay with OVCAR-5 ovarian, 51.3%; in the assay with OVCAR-4 ovarian it was 55.1%; in the assay on SK-OV-3 ovarian, 45.4%; in the assay with IGROV1 ovarian, 42.8%. The growth is 12.1% with OVCAR-3 ovarian; 13.5% with HS 578T breast; 15.7% in the assay with NCI/ADR-RES ovarian; 34.7% with T-47D breast; 69.3% in the assay with BT-549 breast; -25.6% (active) in the assay on MDA-MB-435 melanoma. Further, the growth is 36.3% in the assay with SW-620 colon; 23.6% in the assay on MCF7 breast; 28.5% with HCT-116 colon; 33.4% with HCC-2998 colon; 40.3% in the assay on KM12 colon.
As for `Cc1cc(Cl)ccc1NS(=O)(=O)c1ccc(-c2cnc(C3CC3)o2)cc1`, the growth was 19.3% in the assay with RPMI-8226 leukemia; 27.4% in the assay on OVCAR-8 ovarian; 27.8% in the assay on OVCAR-5 ovarian; 40% in the assay on OVCAR-4 ovarian; 50.8% with SK-OV-3 ovarian; 23.3% in the assay on IGROV1 ovarian. The growth in the assay with OVCAR-3 ovarian is -16.9% (active); in the assay with HS 578T breast, 22.1%; in the assay on NCI/ADR-RES ovarian it was 6.12% (active); with T-47D breast, 49.6%; in the assay with BT-549 breast it was 11.5%; in the assay with MDA-MB-435 melanoma it was -36.4% (active). The growth was 21.9% with SW-620 colon; 12.7% with MCF7 breast; 12.9% with HCT-116 colon; 15.9% with HCC-2998 colon; 15.5% in the assay with KM12 colon.
As to `CN1CCN(c2ccc(-c3ccc4ncc(C#N)c(Nc5ccc(F)c(Cl)c5)c4c3)cn2)CC1`, the growth was 14.9% in the assay with RPMI-8226 leukemia; 59.8% in the assay on OVCAR-8 ovarian; 60.8% in the assay with OVCAR-5 ovarian; 52.2% with OVCAR-4 ovarian; 25.8% in the assay with SK-OV-3 ovarian; 8.52% (active) with IGROV1 ovarian. The growth is 58.6% in the assay with OVCAR-3 ovarian; 52.2% with HS 578T breast; 67.8% with NCI/ADR-RES ovarian; 60.8% in the assay on T-47D breast; 60.3% in the assay on BT-549 breast; 81.6% in the assay on MDA-MB-435 melanoma. Also, the growth in the assay on SW-620 colon is 53.4%; in the assay with MCF7 breast, 66.9%; with HCT-116 colon, 32.8%; in the assay on HCC-2998 colon it was 68.9%; in the assay with KM12 colon, 80.7%.
`Oc1ccc(-c2nc3ccc4[nH]ncc4c3c3c2CCCC3)c2cccnc12`: the growth was -6.23% (active) in the assay with RPMI-8226 leukemia; 9.31% (active) in the assay on OVCAR-8 ovarian; 21.9% in the assay on OVCAR-5 ovarian; 10.2% in the assay with OVCAR-4 ovarian; -0.881% (active) in the assay on SK-OV-3 ovarian; 6.65% (active) in the assay with IGROV1 ovarian. In addition, the growth in the assay on OVCAR-3 ovarian was 18.3%; in the assay on HS 578T breast, -14.7% (active); with NCI/ADR-RES ovarian, 7.95% (active); in the assay with T-47D breast it was 15.1%; in the assay with BT-549 breast it was -12.9% (active); in the assay on MDA-MB-435 melanoma, -7.42% (active). Also, the growth is 7.64% (active) in the assay on SW-620 colon; 2.05% (active) in the assay with MCF7 breast; 2.74% (active) in the assay on HCT-116 colon; 5.08% (active) in the assay with HCC-2998 colon; 2.51% (active) with KM12 colon.
